Source: PubChem BioAssay
EphB4 antag: antagonists of human EphB4-ephrin-B2 interaction | P54760 | EphB4 LBD / TNYL-RAW-Alexa532 peptide, fluorescence polarization | inhibition, % at 7 µM | hit rate 0.15% among 97,000 | AID 720;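 active means inhibition above the screen-wide mean inhibition plus 3 SD, cut at about 15% in these data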;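 further: 0% = DMSO wells and 100% = excess unlabeled TNYL-RAW peptide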
sEH inh: inhibitors of human soluble epoxide hydrolase. P34913. recombinant human sEH enzymatic activity assay. inhibition, % at 2 µM. hit rate 0.34% among 91,000. AID 707; in the data active means inhibition above about 80%
Target sequence (P34913 whole entry, looked up): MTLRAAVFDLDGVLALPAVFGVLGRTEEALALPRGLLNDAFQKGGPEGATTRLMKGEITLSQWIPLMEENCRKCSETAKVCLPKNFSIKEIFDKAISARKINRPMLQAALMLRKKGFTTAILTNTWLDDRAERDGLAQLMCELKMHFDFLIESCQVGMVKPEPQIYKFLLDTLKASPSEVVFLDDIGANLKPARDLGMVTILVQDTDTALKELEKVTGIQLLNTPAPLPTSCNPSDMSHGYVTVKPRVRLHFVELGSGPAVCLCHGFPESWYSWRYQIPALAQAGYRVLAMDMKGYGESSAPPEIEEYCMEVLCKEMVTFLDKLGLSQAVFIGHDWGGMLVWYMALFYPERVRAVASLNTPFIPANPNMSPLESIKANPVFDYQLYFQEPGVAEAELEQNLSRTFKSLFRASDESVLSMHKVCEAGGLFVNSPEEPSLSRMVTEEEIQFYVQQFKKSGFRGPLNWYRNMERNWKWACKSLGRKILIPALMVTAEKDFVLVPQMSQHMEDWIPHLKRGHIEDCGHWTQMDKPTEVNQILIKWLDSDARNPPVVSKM
PLAP act: activators of human placental alkaline phosphatase; P05187; purified PLAP enzyme, luminescent substrate read-out; hits give high values; activation fold at 20 µM; hit rate 1.2% among 96,000; AID 696; in the data active means activation fold above about 2
LYP inh 2: LYP (human) phosphatase inhibition. recombinant LYP catalytic domain, DiFMUP fluorescence. inhibition, % at 2 µM. hit rate 0.21% among 96,000. AID 640;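 active means inhibition at 2 µM at or above a set limit, the screen mean plus 3 SD, cut at about 24% in these data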;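 further: 0% = DMSO with enzyme and 100% = enzyme fully blocked by orthovanadate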
LYP act: activators of human LYP (PTPN22) phosphatase. hit rate 0.11% among 96,000. Q9Y2R2. activation, % at 2 µM. recombinant LYP, DiFMUP fluorescence; 0 = plate median, 100 = signal doubled;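 active means activation at 2 µM above a set limit, the mean plus 5 SD, cut at about 37% in these data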
sEH activator: increases human soluble epoxide hydrolase activity; activation, % at 2 µM; hit rate 0.04% among 91,000; purified human sEH enzymatic activity, activator screen; in the data active means activation above about 37%
* marks the source's active call; other numbers are inactive results. This is a sample that favours compounds with a hit; in the whole collection about 1.6% have one here.

`Cc1cc(C)cc(NC(=O)CSc2nc3ccncc3[nH]2)c1` gave EphB4 antag 5, sEH inh 4, PLAP act 2.2*, LYP inh 2 5, LYP act -8 and sEH activator -6.
O=C(CCSc1ccc(Cl)c(Cl)c1)NC12CC3CC(CC(C3)C1)C2 was read as EphB4 antag -2, sEH inh 49, PLAP act 0.9, LYP inh 2 4, LYP act -5 and sEH activator -49.
CN(CC(=O)Nc1ccccc1Br)Cc1nc2ccccc2c(=O)[nH]1 was read as EphB4 antag 1, sEH inh -6, PLAP act 2.4*, LYP inh 2 0, LYP act 0 and sEH activator 9.
For Cc1oc(-c2ccccc2F)nc1CN1CCC(C(=O)NCCC2=CCCCC2)CC1 the results were EphB4 antag 1, sEH inh 89*, PLAP act 1.8, LYP inh 2 0, LYP act -2 and sEH activator -89.
Screening O=C(N/N=C/c1ccccn1)c1ccc(Br)o1 returned EphB4 antag -9, sEH inh 2, PLAP act 2.4*, LYP inh 2 2, LYP act 0 and sEH activator -2.
`CCCCc1ccc(NC(=O)COCC)cc1` gave EphB4 antag 9, sEH inh -5, PLAP act 1, LYP inh 2 -4, LYP act 5 and sEH activator 8.
COc1cc(C(c2c(C)[nH][nH]c2=O)c2c(C)[nH][nH]c2=O)ccc1OCc1ccc([N+](=O)[O-])cc1 was read as EphB4 antag 0, sEH inh 4, PLAP act 2.6*, LYP inh 2 -10, LYP act 12 and sEH activator -3.
`C/C(Cl)=C\Cn1c(NCCc2ccccc2)nc2c1c(=O)n(C)c(=O)n2C` gave PLAP act 1.1.
`CCOC(=O)CSc1nc2sc3c(c2c(=O)[nH]1)CC(C)(CC)OC3` (stereo unspecified) gave EphB4 antag 6, sEH inh -5, PLAP act 1.2, LYP inh 2 2, LYP act 0 and sEH activator 3.
`CC(C)n1c(C(O)c2ccc3c(c2)OCO3)nc2ccccc21` (stereo unspecified) gave PLAP act 2.4*.
For COC(=O)c1sccc1-n1cccc1C(=O)N1CCOCC1 the results were EphB4 antag 1, sEH inh -12, PLAP act 0.9, LYP inh 2 60*, LYP act -59 and sEH activator 11.
Cc1[nH]n(-c2ccccc2)c(=O)c1/C=N/c1ccccn1 was read as EphB4 antag -4, sEH inh -7, PLAP act 2.1*, LYP inh 2 7, LYP act -10 and sEH activator 8.
`CCOc1ccc(C(=O)NCC2OCCc3ccccc32)cc1` (stereo unspecified) gave EphB4 antag -5, sEH inh 41, LYP inh 2 7, LYP act -7 and sEH activator -41.
`Cc1ccc(S(=O)(=O)C2(C(=O)Nc3cccc(F)c3)CC2)cc1` gave PLAP act 0.8.
`C=C(C)c1cccc(C(C)(C)NC(=O)NCCCN2CCCC2=O)c1` gave EphB4 antag -11, sEH inh 16, PLAP act 2.3*, LYP inh 2 -12, LYP act 11 and sEH activator -16.
For Nn1c(Cc2cccc3ccccc23)nnc1SCC(=O)NC1CCS(=O)(=O)C1 (stereo unspecified) the results were EphB4 antag 0, sEH inh -5, PLAP act 2*, LYP inh 2 -17, LYP act 15 and sEH activator 4.
`CC(NCc1ccc(N(C)C)cc1)C1CC2CCC1C2` (stereo unspecified) gave EphB4 antag 0, sEH inh -12, PLAP act 0.8, LYP inh 2 9, LYP act -7 and sEH activator 13.
Cc1cccc(CS(=O)(=O)Cc2ccc(C(=O)NCc3ccco3)o2)c1 was read as EphB4 antag 0, sEH inh -9, PLAP act 1, LYP inh 2 0, LYP act -3 and sEH activator 8.
`CCOC(=O)C1C(c2ccccc2)C(C(=O)OCC)C1c1ccccc1` (stereo unspecified) gave EphB4 antag 4, sEH inh 2, LYP inh 2 -7, LYP act 2 and sEH activator 2.
Screening COc1cccc(Nc2cc(C)nc3nc(C)nn23)c1 returned EphB4 antag -3, PLAP act 1.8, LYP inh 2 8 and LYP act -11.
Screening FC(F)Oc1ccc(/C=N/c2c(-c3ccc(OC(F)F)cc3)nc3n2CCS3)cc1 returned EphB4 antag -4, sEH inh -11, LYP inh 2 -1, LYP act -2 and sEH activator 12.
`CCOc1ccc2nc3c(cc2c1)CN(CCOC)C(=NCCOC)S3` gave EphB4 antag 3, sEH inh 6, PLAP act 1.1, LYP inh 2 -4, LYP act 6 and sEH activator -5.
For O=c1c(C=NCCCn2ccnc2)c(-c2ccccc2)[nH]n1-c1nc2ccccc2s1 the results were EphB4 antag 8, sEH inh 11, PLAP act 1.7, LYP inh 2 11, LYP act -10 and sEH activator -8.
Cc1ccc(C(=O)Nc2nc3ccccc3n2CCN2CCCC2)cc1 was read as EphB4 antag 4, sEH inh -7, PLAP act 2.8*, LYP inh 2 -1, LYP act 0 and sEH activator 8.
`CC(=O)/C(=N/Nc1ccccc1C)N1CCOCC1` gave EphB4 antag 3, sEH inh 13, PLAP act 1, LYP inh 2 -6, LYP act 10 and sEH activator -10.
Screening COC(=O)Cc1cc(=O)[nH]c(/N=C(\N)Nc2ccc(C)cc2)n1 returned EphB4 antag -4, sEH inh -10, PLAP act 2.1*, LYP inh 2 -1, LYP act 3 and sEH activator 10.
Screening CCN(CC)C(C(=O)Nc1ccc(C(C)C)cc1)c1ccc2c(c1)OCO2 (stereo unspecified) returned EphB4 antag -2, sEH inh -38, PLAP act 1.3, LYP inh 2 1, LYP act 3 and sEH activator 38*.
Screening Cc1noc(C)c1S(=O)(=O)N(CC(=O)O)c1ccc2c(c1)OCO2 returned EphB4 antag -6, sEH inh 2, PLAP act 0.9, LYP inh 2 8, LYP act -10 and sEH activator -3.
Screening CC(=O)N1CCCc2cc(S(=O)(=O)NC(C(=O)NCc3ccc(C)cc3)C(C)C)ccc21 (stereo unspecified) returned EphB4 antag -8, PLAP act 1, LYP inh 2 -6 and LYP act 4.
